Test results reported in PubChem BioAssay (EPA / NIEHS).
Results filed as inconclusive are left out. Calls of active or inactive are those of the source. Rule for the calls: active = hit-call score of the fitted dose curve at least 0.9, where 1 is the maximum; inconclusive = response in the unintended direction; inactive = score below 0.9.

What follows are molecules tested against Cellular tumor antigen p53 (Homo sapiens) (UniProt P04637) (assay: TOX21_p53_BLA_p5_ratio: Tox21 HCT-116 p53 Agonism Beta-lactamase Assay, Ratio, Phase 5 (AID 2283599)).
Cellular tumor antigen p53 (Homo sapiens), sequence (P04637 whole entry, looked up): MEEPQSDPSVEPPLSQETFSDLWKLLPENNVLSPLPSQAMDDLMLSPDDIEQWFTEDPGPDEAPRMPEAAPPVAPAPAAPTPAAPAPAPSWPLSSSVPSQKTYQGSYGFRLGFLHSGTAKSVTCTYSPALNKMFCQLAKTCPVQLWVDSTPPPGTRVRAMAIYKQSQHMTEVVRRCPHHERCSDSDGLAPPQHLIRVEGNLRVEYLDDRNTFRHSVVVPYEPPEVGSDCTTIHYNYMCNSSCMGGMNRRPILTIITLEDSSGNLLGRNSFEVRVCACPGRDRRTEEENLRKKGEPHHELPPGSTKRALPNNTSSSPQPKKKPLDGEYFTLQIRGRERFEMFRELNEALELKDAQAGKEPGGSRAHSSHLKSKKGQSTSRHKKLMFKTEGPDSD
In short: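 HCT-116 cells carrying a p53-inducible beta-lactamase reporter were seeded at 4000 cells/well and dosed after 5 h with compound in DMSO (217-fold dilution). After 16 h at 37C, CCF4-AM substrate was added for 2 h, and the 460/530 nm emission ratio was scored as gain-of-signal versus DMSO.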
With Oc1cc2c(cc1O)[C@H]1c3ccc(O)c(O)c3OC[C@@]1(O)C2 the outcome was “inactive”.
For COC(=O)[C@H]1[C@H]2C[C@@H]3c4[nH]c5cc(OC)ccc5c4CCN3C[C@H]2C[C@H](OC)[C@@H]1OC, the outcome was “inactive”.
With CC(=O)CCCCn1c(=O)c2c(ncn2C)n(C)c1=O the outcome was “inactive”.
For O=[N+]([O-])c1ccc(F)cc1F, the outcome was “inactive”.
With O=c1[nH]ncc2ccccc12 the outcome was “inactive”.
CC[N+]1(CC)CCC(=C(c2ccccc2)c2ccccc2)C1C (stereo not drawn) was tested, and the outcome was “inactive”.
With Cc1ccc(C(=O)O)cc1 the outcome was “inactive”.
In the case of COCCCOc1cc(C[C@@H](C[C@H](N)[C@@H](O)C[C@H](C(=O)NCC(C)(C)C(N)=O)C(C)C)C(C)C)ccc1OC, the outcome is reported as “inactive”.
For CC(O)[C@@H]1NC(=O)[C@H](CCCCN)NC(=O)[C@@H](Cc2c[nH]c3ccccc23)NC(=O)[C@H](Cc2ccccc2)NC(=O)[C@@H](NC(=O)[C@H](N)Cc2ccccc2)CSSC[C@@H](C(=O)N[C@H](CO)[C@@H](C)O)NC1=O (stereo partly drawn), the outcome was “inactive”.
In the case of Cc1ccccc1CNc1ncnc2c1ncn2[C@@H]1O[C@H](CO)[C@@H](O)[C@H]1O, the outcome is reported as “inactive”.
For N#Cc1ccc(C(=O)O)cc1, the outcome was “inactive”.
In the case of CC(C)CCOC(=O)c1ccc(N(C)C)cc1, the outcome is reported as “inactive”.
With NC(=O)CCCCC1CCSS1 (stereo not drawn) the outcome was “inactive”.
For CCN1CCOCC1, the outcome was “inactive”.
In the case of Cc1ccc(C2(O)CCN(CCCC(=O)c3ccc(F)cc3)CC2)cc1, the outcome is reported as “inactive”.
In the case of NC12CC3CC(CC(C3)C1)C2, the outcome is reported as “inactive”.
Cc1ccc(Cl)cc1N was tested, and the outcome was “inactive”.
With CC(=O)SC[C@@H](Cc1ccccc1)C(=O)NCC(=O)OCc1ccccc1 the outcome was “inactive”.
